The supplement of paper PMC3842684

System: P. falciparum NF54-pfs16-GFP early (I-III) stage gametocytes
Test: relative % inhibition of viable gametocyte number; higher = more gametocytocidal
Conditions: 5 µM; stage: early (I-III) gametocyte; incubation 72 h
Outline: (§1)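 Relative inhibition was normalised to in-plate vehicle and positive-control wells, with viable gametocytes defined on confocal images as elongated GFP objects whose MitoTracker Red signal exceeded a cut-off. NF54 pfs16-GFP gametocytes, magnet-isolated at early (I/IIa, day 2) or late (day 8) stage, were plated at 10% parasitaemia, 0.1% haematocrit with compound at 5 or 0.5 µM. Plates were incubated 72 h at 37°C, 5% CO2, 5% O2, then stained overnight.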

SMILES | relative % inhibition [%]
Cc1ccc2nc(C)cc(Nc3cccc(C(F)(F)F)c3)c2c1 | 60.2
OCCNc1nc(Nc2ccc(Cl)c(Cl)c2)nc2ccccc12 | -11
O=C(Nc1ccc(Cl)c(Cl)c1)Nc1ccc(Cl)c(Cl)c1 | 96
COc1ccc(CCN2CCC(CN(C)Cc3cnn(-c4ccccc4)c3)CC2)cc1 | 65.3
CCOc1cc(Cl)c(C(C)NC(=O)c2ccccc2)cc1OCC (centres undefined) | 34.5
CCCCCCOC(=O)C1=C(C)NC(=O)NC1c1ccccc1F (centres undefined) | 4.18
O=c1nc(C=Cc2ccc(Br)cc2)oc2ccccc12 | -18.8
COc1ccc2sc(N(Cc3cccnc3)C(=O)c3ccc(C#N)cc3)nc2c1 | 7.65
CCOC(=O)c1cn(CC)c2cc(N3CCCCC3)c(F)cc2c1=O | 17
OC(Cn1nnc2ccccc21)Cn1c2ccc(Br)cc2c2cc(Br)ccc21 (centres undefined) | 83.6
COc1ccccc1N=C1C(=O)c2ccccc2C(O)=C1N1CCCCC1 | 44.6
c1ccc2c(NCCc3c[nH]c4ccccc34)c3ccccc3nc2c1 | 89.1
O=C(CCl)NCCOc1ccc(Cl)cc1Cl | 9.39

System: P. falciparum NF54-pfs16-GFP late (IV-V) stage gametocytes
Test: as above
Conditions: 0.5 µM; stage: late (IV-V) gametocyte; incubation 72 h
Outline: as §1

SMILES | relative % inhibition [%]
c1ccc(C2=Nc3ccccc3N=C(c3ccccc3)c3ccccc32)cc1 | 15.2
CC(C)OCc1cc(CN2CCN(c3cccc(Cl)c3)CC2)c(O)c2ncccc12 | 8.7
COc1ccc2nc(C)cc(Nc3ccccc3O)c2c1 | -7.14
CCOC(=O)c1cnc2ccc(OC)cc2c1NCc1ccccc1 | 10.1
CCc1ccc(Nc2cc(C)nc3nc(C)nn23)cc1 | 4.51
CCn1nc(-c2ccc(C(=O)OC)cc2)nc2c(=O)n(C)c(=O)nc1-2 | 68
Brc1ccc(Nc2nc3ccccc3nc2Nc2ccc(Br)cc2)cc1 | 55.2
CC(C)CNC(=O)c1c(N)n(CCc2ccccc2F)c2nc3ccccc3nc12 | 3.01
CC1=C(CC(=O)c2cccc([N+](=O)[O-])c2)C(=O)c2ccccc2C1=O | 39.3
COc1cccc(C(=O)NC(c2ccc(C)cc2)c2cc(Cl)c3cccnc3c2O)c1 (centres undefined) | 46.5
COc1cccc(Nc2nc(NCCO)c3ccccc3n2)c1 | 17.4
CCOc1ccc(C=Cc2nc(=O)c3ccccc3o2)cc1 | 22.3
CCC(C)NCC(O)(c1ccc(Cl)cc1)c1ccc(Cl)cc1 (centres undefined) | 27.1
COc1ccc(OC)c(C2C3=C(CC(C)(C)CC3=O)N(c3ccc(Cl)c(Cl)c3)C3=C2C(=O)CC(C)(C)C3)c1 | 13.8
O=C(Nc1cccc(C(F)(F)F)c1)c1cc(Cl)ccc1O | 15
CN(C)c1ccc(C(O)(c2ccc(N(C)C)cc2)c2ccc(N(C)C)cc2)cc1 | 102
Nc1ccc(-c2nc3cc(Cc4ccc5[nH]c(-c6ccc(N)cc6)nc5c4)ccc3[nH]2)cc1 | 14.6
CCC(c1ccccc1)c1nn2c(-c3cccs3)nnc2s1 (centres undefined) | 8.5

SMILES | relative % inhibition [%]
CCOC(=O)c1cnc2c(C)cccc2c1Nc1ccc(C(C)=O)cc1 | 7.91
Cc1cc(NCCN2CCCCC2)c2ccc3ccccc3c2n1 | 4.67
O=C(NC1CCN(Cc2ccccc2)CC1)c1cc(C(=O)NC2CCN(Cc3ccccc3)CC2)cc(C(=O)NC2CCN(Cc3ccccc3)CC2)c1 | 0.475
Cc1ccc(C(=O)c2oc3ccc4c(C)cc(=O)oc4c3c2C)cc1 | 0.817
CCCCC(O)(c1ccc(Cl)cc1)C(CN1CCOCC1)c1ccc(Cl)cc1 (centres undefined) | -3.8
Cn1c(=O)n(C)c2cc(CNCCNc3ccnc4cc(Cl)ccc34)ccc21 | 37.6
CCOC(=O)c1cnc2c(C)cc(C)cc2c1Nc1ccc(OC)c(OC)c1 | -4.75
CCOc1ccccc1CN1CCc2nc3cc(C(C)(C)C)nn3c(O)c2C1 | 66.3
Cc1ccc2nc(C)cc(Nc3cccc(C(F)(F)F)c3)c2c1 | 26.7
OCCNc1nc(Nc2ccc(Cl)c(Cl)c2)nc2ccccc12 | 53.9
O=C(Nc1ccc(Cl)c(Cl)c1)Nc1ccc(Cl)c(Cl)c1 | 17.5
COc1ccc(CCN2CCC(CN(C)Cc3cnn(-c4ccccc4)c3)CC2)cc1 | 11.3
CCOc1cc(Cl)c(C(C)NC(=O)c2ccccc2)cc1OCC (centres undefined) | 8.2
CCCCCCOC(=O)C1=C(C)NC(=O)NC1c1ccccc1F (centres undefined) | -3.35
O=c1nc(C=Cc2ccc(Br)cc2)oc2ccccc12 | 4.47
COc1ccc2sc(N(Cc3cccnc3)C(=O)c3ccc(C#N)cc3)nc2c1 | -14.5
CCOC(=O)c1cn(CC)c2cc(N3CCCCC3)c(F)cc2c1=O | 91.5
OC(Cn1nnc2ccccc21)Cn1c2ccc(Br)cc2c2cc(Br)ccc21 (centres undefined) | 18.2
